Measurements published in PubChem BioAssay (NCI).
About 83,000 compounds went through this panel and 20% of them were active in at least one assay; those are over-represented in the sample as a whole.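 Cells were grown in 96-well plates and exposed to the test compound at a single concentration for 48 hours; results are reported as percent growth, with values below 10 considered active.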 A number with no mark means an inactive call. Active and inactive are the calls of the source.

Test system: BT-549 breast
Assay: NCI-60 one-dose screen, 48 h (100 = growth as untreated, 0 = no growth, -100 = all killed)
Conditions: 10 µM unless noted
Protocol: Growth inhibition of the BT-549 human tumor cell line is measured as a screen for anti-cancer activity. Cells are grown in 96 well plates and exposed to the test compound for 48 hours. Compounds are tested at a single concentration, which is 10^-5 M for most compounds. The reported endpoint is percent growth (GI% or GIPRCNT), where numbers from 0 - 100% represent growth inhibition, and numbers from -100% - 0 represent cell death. For example, a value of 40 represents 60% growth inhibition. A value of 0 means no net growth occurred over the course of the experiment. A value of -40 indicates 40% of cells at the beginning of the experiment died by the end of the experiment. A value of -100 means all cells are dead at the end of the experiment.
NCI-60 Human Tumor Cell Lines Screen was performed using the standard one-dose NCI protocol, which is described in more detail at https://dtp.cancer.gov/discovery_development/nci-60/default.htm.
Compounds with GIPRCNT values below 10 were considered active. Activity score was based on GIPRCNT using the following formula: […]
Score is 0 for GIPRCNT values of 100 or above, 50 for GIPRCNT values of 0, and 100 for GIPRCNT values of -100.

Structure (SMILES)	growth
CC1=NN(c2cccc(S(N)(=O)=O)c2)C(=O)C1	109%
[Ag].[Ag].[NH-]S(=O)(=O)c1ccc(N=Nc2cc(N=Nc3ccc(S([NH-])(=O)=O)cc3)c3c(NC(=O)C(Cl)Cl)cccc3c2OC(=O)C(Cl)Cl)cc1.[c-]1nccs1.[c-]1nccs1	104%
COc1cc(-c2nc(-c3nc4cc(C(=O)c5ccccc5)ccc4[nH]3)cc3c2[nH]c2ccccc23)cc(OC)c1OC	79.7%
COc1ccc2[nH]cc(C(c3ccc(Cl)cc3)N3CCCC3)c2c1 (stereo not given)	65.9%
CCOP(=O)(O)OP(=O)(O)OCC	102%
O=C(Nc1ccc(Br)cc1)Nc1ccccc1Cl	103%
O=C(/C=C/c1ccccc1)n1c(-c2ccccc2)nc2ccccc21	112%
CCc1ccc(Nc2cc(C)c3ccc(O)cc3n2)cc1	88.3%
Cc1nc2ccc(Nc3nc(N4CCOCC4)nc(N4CCN(C)CC4)n3)cc2n1Cc1ccccc1	66.1%
Cc1cc(C)c2c(n1)sc1c(Nc3ccc(O)cc3)ncnc12	50.6%
Cc1ccc(Nc2nc(NCCO)c3ccccc3n2)cc1C	37.7%
Cc1nc2ccc(Nc3nc(Cl)nc(N4CCOCC4)n3)cc2n1Cc1ccccc1	83.7%
CN=C1C=C/C(=N/N=c2/ccn(O)cc2C)C=C1C	107%
CCCc1n(Cc2ccc3ccccc3c2)c2ccccc2[n+]1Cc1ccc2ccccc2c1	-76.6% (active)
COc1ccc2[nH]cc(/C=C3\C(=O)Nc4ccccc43)c2c1	48.5%
Nc1nc2c(c3ncccc13)C(c1ccccc1)Cc1ncccc1-2 (stereo not given)	72.9%
Fc1ccc(-c2nnc(N3CCOCC3)c3ccccc23)cc1	81.4%
CC[C@H](Nc1nc(N)nc(C2CC2)c1C#N)c1nc2cccc(NCc3ccc(C(=O)NO)cc3)c2c(=O)n1-c1ccccc1	33.3%
O=C(Nc1ccc(OS(=O)(=O)c2ccc(F)cc2)cc1)C12CC3CC(CC(C3)C1)C2	71.9%
COc1ccc2c(c1)CCCC21C(=O)Nc2ccccc21 (stereo not given)	101%

Structure (SMILES)	growth
CN1CCN(c2ccc(N3Cc4ccccc4OC4=C3C(=O)c3c(O)ccc(O)c3C4=O)cn2)CC1	-78.8% (active)
OC(c1cc2c(Cl)cc(Cl)cc2c2cc(C(F)(F)F)ccc12)C1CCCCN1 (stereo not given)	50.4%
O=C1OCC2=C1C(c1cccc(Br)c1)c1cc3c(cc1N2CCO)OCCO3 (stereo not given)	21.4%
COc1c(B(O)O)cccc1-c1nc2c(F)cc3n[nH]c(C)c3c2c2c1CCCC2	21.2%
CN(C)c1ccc(Nc2c3ccccc3nc3ccccc23)cc1	44.5%
COc1cc(NCCCCC(C)N)c2nccc(C)c2c1 (stereo not given)	94.5%
COc1ccc(NC(=O)c2ccc(C(F)(F)F)nc2Nc2ccc(Cl)cc2C)cc1Cl	19%
CCN(C(=O)Nc1cccc2ccccc12)c1ccccc1	108%
C=C(C)C1CCC2(C(=O)O)CCC3(C)C(CCC4C5(C)CCC(O)C(C)(C)C5CCC43C)C12 (stereo not given)	-57.5% (active)
Cc1cc(C)c2c(NC(=O)Nc3ccc(Cl)c(Cl)c3)n[nH]c2n1	104%
COc1ccc(-c2n[nH]nc2-c2cc(OC)c3c(c2)OCO3)cc1	15.6%
O=C(Nc1ccc(Oc2ccc(Nc3nc4ccccc4s3)cc2)cc1)Nc1ccc(Cl)c(C(F)(F)F)c1	-1.46% (active)
COc1ccc(C(=O)C(CN(C)C)c2ccccc2)cc1 (stereo not given)	12.9%
OC(c1cc(-c2ccc(C(F)(F)F)cc2)nc(-c2ccc(C(F)(F)F)cc2)c1)C1CCCCN1 (stereo not given)	-79% (active)
OC(c1cc2cc(Cl)ccc2c2cc(C(F)(F)F)ccc12)C1CCCCN1 (stereo not given)	54.7%
CCCCc1n(Cc2ccc3ccccc3n2)cc[n+]1Cc1ccc2ccccc2n1	2.91% (active)
C=CCn1c(SCC(=O)Nc2ccc(C(=O)/C=C/c3ccc(Cl)cc3)cc2)nnc1-c1ccc(Cl)cc1	82.5%
COc1ccc2nc(C)cc(Nc3ccccc3O)c2c1	35%
COc1ccc(/C=c2\c(=O)n(-c3ccccc3)c3nn4c(n23)=NNC42CCCCC2)cc1	97.3%
Brc1cccc(-n2ncc3c(Nc4ccc(-c5nnc(-c6ccccc6)o5)cc4)ncnc32)c1	101%
